Biological target: T1, Croc (Drosophila melanogaster, UniProt P32027 54-175)
T1 sequence: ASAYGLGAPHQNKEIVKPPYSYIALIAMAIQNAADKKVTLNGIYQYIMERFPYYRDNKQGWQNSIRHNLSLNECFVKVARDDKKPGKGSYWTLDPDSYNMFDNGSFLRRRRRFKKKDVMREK
Assay: FP; 20 mM Tris-acetate pH 7.0, 50 "nM" NaCl as printed (probably mM), 0.01% Tween 20, 0.1 mM DTT; conventional titration
Conditions: tags: N-GST (pGEX-6P-1, kept); dsDNA, one strand shown

Sequence	binding signal	Kd
TTAGATAAATAAA	2.04 Kd / Kd of best base at the position	–
TTAGATATATATA	164 Kd / Kd of best base at the position	–
TTAGATAAGTATA	95 Kd / Kd of best base at the position	–
TTAGACAAATATA	16.3 Kd / Kd of best base at the position	–
TTAGAAAAATATA	7.44 Kd / Kd of best base at the position	–
TTAGATAAATCTA	46 Kd / Kd of best base at the position	–
TTAGATAAATAGA	5.76 Kd / Kd of best base at the position	–
TTGGATAAATATA	5.64 Kd / Kd of best base at the position	–
TTAGATCAATATA	8.58 Kd / Kd of best base at the position	–
TTAGATACATATA	93.4 Kd / Kd of best base at the position	–
TTAGATAAATACA	1.16 Kd / Kd of best base at the position	–
TTAGAGAAATATA	48.4 Kd / Kd of best base at the position	–
TGAGATAAATATA	76.4 Kd / Kd of best base at the position	–
TTAGATTAATATA	109 Kd / Kd of best base at the position	–
TTACATAAATATA	6.62 Kd / Kd of best base at the position	–
TTAGATGAATATA	2300 Kd / Kd of best base at the position	–
TTAGATAAAAATA	380 Kd / Kd of best base at the position	–
TTAGCTAAATATA	38.6 Kd / Kd of best base at the position	–
TTAGTTAAATATA	43.2 Kd / Kd of best base at the position	–
TTATATAAATATA	2.66 Kd / Kd of best base at the position	–

Sequence	binding signal	Kd
TTCGATAAATATA	33 Kd / Kd of best base at the position	–
TTAGATAAAGATA	119 Kd / Kd of best base at the position	–
TAAGATAAATATA	7.76 Kd / Kd of best base at the position	–
TTAAATAAATATA	1.66 Kd / Kd of best base at the position	–
TTAGATAAATGTA	79 Kd / Kd of best base at the position	–
CTAGATAAATATA	4.3 Kd / Kd of best base at the position	–
TTTGATAAATATA	15.4 Kd / Kd of best base at the position	–
TCAGATAAATATA	51.8 Kd / Kd of best base at the position	–
TTAGATAAACATA	1.86 Kd / Kd of best base at the position	–
TTAGGTAAATATA	3.08 Kd / Kd of best base at the position	–
TTAGATAACTATA	387 Kd / Kd of best base at the position	–
TTAGATAAATTTA	35.4 Kd / Kd of best base at the position	–
TTAGATAAATATG	17.4 Kd / Kd of best base at the position	–
TTAGATAAATATA	–	~0.3 nM
TTAGATAATTATA	197 Kd / Kd of best base at the position	–
TTAGATAAATATT	1.02 Kd / Kd of best base at the position	–
GTAGATAAATATA	13.8 Kd / Kd of best base at the position	–
ATAGATAAATATA	9.22 Kd / Kd of best base at the position	–
TTAGATAAATATC	2.74 Kd / Kd of best base at the position	–

Source: PMC5913336, “True equilibrium measurement of transcription factor-DNA binding affinities using automated polarization microscopy”
